Bioassay records as filed in PubChem BioAssay.
DT40 TDP1 CPT: growth inhibition of DT40 Tdp1-/-;hTDP1 cells with camptothecin (screen for TDP1 inhibitors); chicken DT40 Tdp1-/-;hTDP1 cells + 20 nM CPT, ATP luminescence, 48 h; Potency, µM (series often up to 46.2 µM), most hits filed as inhibitors; hit rate 12% among 420,000; AID 686979; further: nearly all actives have a fitted effect of over 55% in size
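Chicken DT40 Tdp1-/- cells stably complemented with human TDP1 were seeded at 400 cells/well in medium containing 20 nM camptothecin, exposed to pin-transferred compounds, and grown at 37 °C for at least 48 hr. Viability was read as ATP luminescence.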
HT1080NT lethal: kills 2HG-producing HT-1080-NT fibrosarcoma cells; HT-1080-NT fibrosarcoma viability, CellTiter-Glo ATP luminescence, 48 h; Potency, µM (series often up to 46.1 µM), usual class: cytotoxic; hit rate 1.6% among 360,000; AID 686970;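 further: NT is the 2HG producing partner of a matched IDH1 knockdown line; nearly all actives have a fitted effect of over 55% in size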
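Viability of the 2HG-overproducing fibrosarcoma line after 48 hours of compound exposure at 37 degrees C was determined by luminescence with CellTiter-Glo, and concentration-effect curves were then fitted and categorized.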
DT40 TDP1 no CPT: qHTS for Inhibitors of human tyrosyl-DNA phosphodiesterase 1 (TDP1): qHTS in cells in absence of CPT. AID 686978, 2013. hit rate 15% among 420,000. Potency, µM (titrated, usually from 46.2 µM), actives largely listed as inhibitors. DT40 Tdp1-/- hTDP1 cells, no CPT, ATP luminescence, 48 h; further: nearly all actives have a fitted effect of over 55% in size
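Growth kinetics read by CellTiter-Glo luminescence after ≥48 hr at 37 °C. Cells: DT40 Tdp1-/- stably carrying human TDP1, 400 per well, compound exposure in the absence of CPT (DMSO vehicle).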
HT1080 IDH1KD tx: kills HT-1080 cells with IDH1 knockdown | HT-1080 IDH1 knockdown viability, ATP luminescence, 48 h | Potency, µM (series often up to 46.1 µM), usual class: cytotoxic | hit rate 2% among 360,000 | AID 686971
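Viability of IDH1-knockdown HT-1080 fibrosarcoma cells was assessed by CellTiter-Glo after 48 h at 37 °C with titrated compound; concentration-effect curves were classified by fit quality and response size.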
IL-1B inflam inh: blocks inflammasome-driven IL-1 beta release; AID 743279; activity change, % at 57.5 µM; hit rate 4.7% among 360,000; THP-1 LPS/ATP IL-1B secretion, AlphaLISA, 16 h; active compounds read low; in the data active means activity change below about -50%; inconclusive means mostly about -30% to -49%
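THP-1 cells pretreated 1 hr with compounds (up to 57.5 uM final), then stimulated with LPS (250 ng/mL final) plus ATP (1.25 mM final); secreted IL-1B measured by AlphaLISA after 16 hr, decreased signal indicating inhibition.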
uPA generation: cell surface uPA generation inhibition. cell surface uPA generation assay, qHTS. AID 540303. hit rate 0.31% among 330,000. Potency, µM (doses to about 38.3 µM), usual class: inhibitors; active means well fitted inhibition curve with a large enough effect; inconclusive means small, poorly fitted or top-dose-only effect; inactive means no such curve, though single readings can be large or run the other way; tested in mouse RAW 264.7 cells; further: nearly all actives have a fitted effect of over 55% in size
Each line names hits and unclear results; the compound was inactive in the other large screens. This is a sample that favours compounds with a hit; in the whole collection about 19% have one here. Unless noted, the call rests on the fitted dose curve; in most records, active means well fitted curve in the direction sought with a large enough effect; inconclusive means small, poorly fitted or top-dose-only effect, or another doubt; inactive means no such curve, though single readings can be large; an effect the other way counts as inactive or inconclusive.

O=C1CC(c2ccccc2)=Nc2ccccc2N1	none
COCCn1c(C)cc(C(=O)CSc2nc3ccccc3s2)c1C	DT40 TDP1 CPT 13µM, HT1080NT lethal inconclusive, DT40 TDP1 no CPT 18.4µM, HT1080 IDH1KD tx inconclusive
CCCCn1nnnc1C(c1cc2ccccc2o1)N(CCN(C)C)Cc1ccccc1 (configuration not stated)	DT40 TDP1 CPT 26µM, HT1080NT lethal 18µM, DT40 TDP1 no CPT 16µM, HT1080 IDH1KD tx 21µM, IL-1B inflam inh inconclusive (no result: uPA generation)
COC(=O)C[C@H]1C=C[C@H](NC(=O)c2cccc(F)c2)[C@@H](CO)O1	none (no result: uPA generation)
Cc1ccc(S(=O)(=O)N2CCCCC2)cc1NC(=O)Cn1cnnn1	none
Cc1ccc(NC(=O)C2=C(c3ccccc3)S(=O)(=O)CCS2(=O)=O)cc1	DT40 TDP1 CPT 0.46µM, HT1080NT lethal 10µM, DT40 TDP1 no CPT 0.58µM, HT1080 IDH1KD tx 7.3µM, IL-1B inflam inh -104
CC(C)c1ccc(C2=CC(c3cccc(Cl)c3)n3c(nc4ccccc43)N2)cc1 (configuration not stated)	DT40 TDP1 CPT inconclusive, DT40 TDP1 no CPT 16.4µM (no result: HT1080NT lethal, HT1080 IDH1KD tx, IL-1B inflam inh, uPA generation)
Cn1cc(C(=O)NCCc2ccc(Cl)cc2)c(=O)c2cc(S(=O)(=O)N3CCOCC3)ccc21	none (no result: HT1080NT lethal, HT1080 IDH1KD tx, IL-1B inflam inh, uPA generation)
COc1cccc(-c2ccc(NC(=O)C3CCCN(Cc4cnc(C)n4C)C3)cc2)c1 (configuration not stated)	DT40 TDP1 CPT inconclusive, DT40 TDP1 no CPT inconclusive
Fc1cccc(Cl)c1Cn1nnc2c(NCc3ccncc3)ncnc21	DT40 TDP1 CPT 23µM, HT1080NT lethal inconclusive, DT40 TDP1 no CPT inconclusive, HT1080 IDH1KD tx inconclusive
CC(=O)C[C@H]1SC[C@@H](C(C)C)N1S(=O)(=O)c1ccc(C)cc1	DT40 TDP1 CPT 9.2µM, DT40 TDP1 no CPT 13µM (no result: uPA generation)
O=c1cc(CO)[nH]cc1OCc1ccccc1	none
CC(=O)Nc1ccc(CN(C)c2c(C)nc3ccc(C(=O)NCCCn4ccnc4)cn23)cc1	none (no result: uPA generation)
C[C@@H]1CC(=O)NN=C1c1ccc(NN=C(C#N)C#N)cc1	DT40 TDP1 CPT 11µM, DT40 TDP1 no CPT 9.4µM (no result: HT1080NT lethal, HT1080 IDH1KD tx, IL-1B inflam inh, uPA generation)
COc1ccccc1NS(=O)(=O)c1cccc(NC(=O)CCNC(=O)c2ccccc2OC)c1	DT40 TDP1 CPT inconclusive
C=CCN(Cc1ccc(Cl)s1)C(=O)c1cc(S(=O)(=O)N2CCOCC2)ccc1F	DT40 TDP1 CPT 18µM, DT40 TDP1 no CPT 13µM
O=C(NCCc1ccco1)C(=O)NCC1OCCCN1S(=O)(=O)c1cc(F)ccc1F (configuration not stated)	none
O=C(NCCCc1nc2ccccc2n1Cc1cccc(Cl)c1)C1CCCCC1	DT40 TDP1 no CPT inconclusive (no result: HT1080NT lethal, HT1080 IDH1KD tx, IL-1B inflam inh, uPA generation)
COc1cc(C2C(C#N)=C(N)N(N(C)C)C3=C2C(=O)CCC3)cc(OC)c1OC (configuration not stated)	none
COc1ccc(C(=O)c2ccc(Cl)c([N+](=O)[O-])c2)cc1	DT40 TDP1 CPT 0.82µM, HT1080NT lethal inconclusive, DT40 TDP1 no CPT 0.73µM, HT1080 IDH1KD tx 5.8µM, IL-1B inflam inh -101
COc1ccc(NC(=O)C(CC(C)C)NS(=O)(=O)c2ccc3c(c2)oc(=O)n3C)cc1Cl (configuration not stated)	none (no result: HT1080NT lethal, HT1080 IDH1KD tx, IL-1B inflam inh, uPA generation)
COc1ccc(CNC(=O)c2ccccc2NC(=O)C2=C(C)OCCS2)cc1	DT40 TDP1 CPT inconclusive, DT40 TDP1 no CPT inconclusive (no result: uPA generation)
COC(=O)c1ccccc1NC(=O)c1cccc(NC(=O)c2ccc(Br)o2)c1C	DT40 TDP1 CPT 2.9µM, HT1080NT lethal 13µM, DT40 TDP1 no CPT 1.8µM, HT1080 IDH1KD tx 10µM
Cc1nn2c(N3CCN(C)CC3)c3c(nc2c1-c1ccccc1)CCCC3	DT40 TDP1 CPT inconclusive
Cc1ccc(S(=O)(=O)N2CCC(C(=O)N3CCc4ccccc43)CC2)cc1C	DT40 TDP1 CPT inconclusive, DT40 TDP1 no CPT 18µM
Cc1cc(C)c2c(-n3cccc3)c(C(=O)NCc3cccc(F)c3)sc2n1	none (no result: HT1080NT lethal, HT1080 IDH1KD tx, IL-1B inflam inh, uPA generation)
Cc1ncc(CN=Cc2ccc(Cl)cc2)c(N)n1	none
Cc1ccc(/C=C/C(=O)Nn2cnnc2)cc1	DT40 TDP1 CPT inconclusive, HT1080NT lethal inconclusive, DT40 TDP1 no CPT 15µM, HT1080 IDH1KD tx inconclusive, IL-1B inflam inh -115
COc1ccc(-c2nnc(SCc3csc(N)n3)n2C)cc1	none (no result: uPA generation)
Cc1cccc(N2CCN(S(=O)(=O)c3ccc4c(c3)NC(=O)CS4)CC2)c1C	DT40 TDP1 CPT inconclusive, HT1080NT lethal inconclusive, DT40 TDP1 no CPT inconclusive, HT1080 IDH1KD tx inconclusive
NC(=S)N/N=C/c1c(O)ccc2ccccc12	DT40 TDP1 CPT 12µM, DT40 TDP1 no CPT inconclusive, uPA generation inconclusive
